# From PubChem BioAssay (EPA / NIEHS)
# Several values for one entry are separate records, joined by “and”; a condition that tells them apart may be missing. Identical values can stand only once. Results filed as inconclusive are left out. Activity calls are given as the source filed them. The calls were made as follows, unless noted: active = hit-call score of the fitted dose curve at least 0.9, where 1 is the maximum; inconclusive = response in the unintended direction; inactive = score below 0.9.
# Legend:
# [1] = read-out: sulfotransferase 2A1 (SULT2A1), SULT2A1 (gene 6822); test: LTEA_HepaRG_SULT2A1: Life Technologies and Expression Analysis (LTEA) Assay for sulfotransferase 2A1 (SULT2A1) using HepaRG (AID 2283531; active = hit-call score of the fitted dose curve at least 0.9, where 1 is the maximum; inactive = score below 0.9); settings: mRNA level, 48 h; actives raise or lower the signal
# In short: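 Expression change of SULT2A1, by qRT-PCR with three housekeeping-gene normalization, was scored bidirectionally versus DMSO. Cells: differentiated HepaRG, dosed in duplicate for 48 h across 8 points, highest 100 µM, half-log dilution, 0.5% DMSO.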
# [2] = read-out: Transforming Growth Factor (TGFA), TGFA (gene 7039); test: LTEA_HepaRG_TGFA: Life Technologies and Expression Analysis (LTEA) Assay for Transforming Growth Factor (TGFA) using HepaRG (AID 2283532; active = hit-call score of the fitted dose curve at least 0.9, where 1 is the maximum; inactive = score below 0.9); settings: mRNA level, 48 h; actives raise or lower the signal
# In short: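 HepaRG (human liver line), 48 h exposure, 8 conc. half-log down from 100 uM, 0.5% DMSO vehicle, duplicates; serum-free induction medium. TGFA mRNA by TaqMan qRT-PCR, ACTB/GAPDH/POLR2A normalization; gain/loss fit vs DMSO.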
# [3] = read-out: Transforming Growth Factor (TGFB1), TGFB1 (gene 7040); test: LTEA_HepaRG_TGFB1: Life Technologies and Expression Analysis (LTEA) Assay for Transforming Growth Factor (TGFB1) Transporter using HepaRG (AID 2283533; active = hit-call score of the fitted dose curve at least 0.9, where 1 is the maximum; inactive = score below 0.9); settings: mRNA level, 48 h; actives raise or lower the signal
# In short: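 TGFB1 transcript measured by qRT-PCR with normalisation to three housekeeping genes (ACTB, GAPDH, POLR2A); human HepaRG line treated in duplicate for 48 hr with an 8-point series topping at 100 uM, 0.5% DMSO vehicle, bidirectionally fitted.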
# [4] = read-out: TIMP1, TIMP1 (gene 7076); test: LTEA_HepaRG_TIMP1: Life Technologies and Expression Analysis (LTEA) Assay for TIMP1 using HepaRG (AID 2283534; active = hit-call score of the fitted dose curve at least 0.9, where 1 is the maximum; inactive = score below 0.9); settings: mRNA level, 48 h; actives raise or lower the signal
# In short: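 Bidirectional change in TIMP1 transcript versus 0.5% DMSO, measured by TaqMan qRT-PCR with three housekeeping genes for normalization. HepaRG human liver cells dosed 48 h in duplicate, top concentration 100 uM with half-log dilutions.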
# [5] = read-out: Thyroid Hormone Responsive (THRSP), THRSP (gene 7069); test: LTEA_HepaRG_THRSP: Life Technologies and Expression Analysis (LTEA) Assay for Thyroid Hormone Responsive (THRSP) using HepaRG (AID 2283536; active = hit-call score of the fitted dose curve at least 0.9, where 1 is the maximum; inactive = score below 0.9); settings: mRNA level, 48 h; actives raise or lower the signal
# In short: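 mRNA induction or loss relative to 0.5% DMSO vehicle was fitted bidirectionally across an eight-point curve whose highest exposure was 100 uM. Human HepaRG liver cells received chemicals in duplicate over 48 h before RNA extraction.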
# [6] = read-out: Cellular tumor antigen p53 (Homo sapiens) (UniProt P04637); test: LTEA_HepaRG_TP53: Life Technologies and Expression Analysis (LTEA) Assay for Tumor Protein P53 (TP53) using HepaRG (AID 2283537; active = hit-call score of the fitted dose curve at least 0.9, where 1 is the maximum; inactive = score below 0.9); settings: mRNA level, 48 h; actives raise or lower the signal
# In short: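 Read-out is TP53 transcript level by microfluidic qRT-PCR, normalised to three housekeeping genes and fitted bidirectionally against DMSO. Human HepaRG cells received compounds for 48 h, highest concentration 100 uM.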
# [7] = read-out: UDP glucuronosyltransferase (UGT1A1), UGT1A1 (gene 54658); test: LTEA_HepaRG_UGT1A1: Life Technologies and Expression Analysis (LTEA) Assay for UDP glucuronosyltransferase (UGT1A1) using HepaRG (AID 2283538; active = hit-call score of the fitted dose curve at least 0.9, where 1 is the maximum; inactive = score below 0.9); settings: mRNA level, 48 h; actives raise or lower the signal
# In short: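 HepaRG cells, 0.5% DMSO vehicle, 48 h exposure in serum-free induction medium to 8-point half-log series topping at 100 uM, in duplicate. UGT1A1 mRNA by Fluidigm qRT-PCR, normalized to ACTB/GAPDH/POLR2A; bidirectional fit versus DMSO.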
# [8] = read-out: UDP glucuronosyltransferase (UGT1A6), UGT1A6 (gene 54578); test: LTEA_HepaRG_UGT1A6: Life Technologies and Expression Analysis (LTEA) Assay for UDP glucuronosyltransferase (UGT1A6) using HepaRG (AID 2283539; active = hit-call score of the fitted dose curve at least 0.9, where 1 is the maximum; inactive = score below 0.9); settings: mRNA level, 48 h; actives raise or lower the signal
# In short: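 Expression was quantified by TaqMan qRT-PCR on Fluidigm arrays with ACTB/GAPDH/POLR2A normalization and bidirectional fitting against 0.5% DMSO. HepaRG cells (~100,000/well) were treated in duplicate for 48 h at eight half-log concentrations up to 100 uM in serum-free induction medium.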
# [9] = read-out: X-box binding protein 1 (XBP1), XBP1 (gene 7494); test: LTEA_HepaRG_XBP1: Life Technologies and Expression Analysis (LTEA) Assay for X-box binding protein 1 (XBP1) using HepaRG (AID 2283540; active = hit-call score of the fitted dose curve at least 0.9, where 1 is the maximum; inactive = score below 0.9); settings: mRNA level, 48 h; actives raise or lower the signal
# In short: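 XBP1 transcript by qRT-PCR (housekeeping-normalized: ACTB, GAPDH, POLR2A) after 48 h chemical treatment of HepaRG cells, 8-point half-log series topping at 100 uM, vehicle 0.5% DMSO. Gain and loss of signal fitted relative to DMSO.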
# [10] = LTEA_HepaRG_LDH_cytotoxicity: Cytotoxicity Assessment in the Life Technologies and Expression Analysis (LTEA) Assay (AID 2283563);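 as to AC50: LDH activity released into spent culture medium as a marker of cell death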
# In short: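 LDH release into culture medium read after 48 h chemical treatment of HepaRG cells. Duplicate wells, eight-point half-log series topping at 100 uM, 0.5% DMSO vehicle and baseline.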
# [11] = molecular target: Cellular tumor antigen p53 (Homo sapiens) (UniProt P04637); test: TOX21_p53_BLA_p2_ratio: Tox21 HCT-116 p53 Agonism Beta-lactamase Assay, Ratio, Phase 2 (AID 2283592)
# In short: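 Gain-of-signal p53 agonism was scored from the beta-lactamase FRET ratio (460/530 nm, 405 nm excitation) in HCT116 cells treated 16 h at 37C, 5% CO2, with DMSO serving as negative control and baseline.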
# [12] = molecular target: Cellular tumor antigen p53 (Homo sapiens) (UniProt P04637); test: TOX21_p53_BLA_p3_ratio: Tox21 HCT-116 p53 Agonism Beta-lactamase Assay, Ratio, Phase 3 (AID 2283596)
# In short: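 HCT116 p53-bla cells (4000/well) given compound in DMSO (217-fold dilution) after 5 h, incubated 16 h at 37C. CCF4-AM substrate 2 h at room temperature; 460/530 nm emission ratio, gain fitted against DMSO.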
# [13] = molecular target: Cellular tumor antigen p53 (Homo sapiens) (UniProt P04637); test: TOX21_p53_BLA_p5_ratio: Tox21 HCT-116 p53 Agonism Beta-lactamase Assay, Ratio, Phase 5 (AID 2283599)
# In short: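 Beta-lactamase reporter ratio (blue 460 nm over green 530 nm, 405 nm excitation) after 2 h CCF4-AM loading, in HCT-116 cells exposed 16 h at 37 C to compounds pinned at 217-fold dilution. Increases relative to DMSO baseline scored.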
# [14] = molecular target: Cellular tumor antigen p53 (Homo sapiens) (UniProt P04637); test: TOX21_p53_BLA_p4_ratio: Tox21 HCT-116 p53 Agonism Beta-lactamase Assay, Ratio, Phase 4 (AID 2283601)
# In short: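 Signal is the blue/green (460nm/530nm) ratio of cleaved versus uncleaved CCF4-AM substrate, read after 2 h substrate loading. Cells were HCT116 carrying the p53-responsive beta-lactamase reporter, dosed 16 h at 37C, 5% CO2; CellTiter-Glo measured in parallel.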
# [15] = ATG_XTT_Cytotoxicity: Cytotoxicity Assessment in the Attagene TRANS-FACTORIAL HepG2 Assay (AID 2283584)
# In short: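 Viability endpoint from XTT after 24 h chemical exposure of reporter-transfected human HepG2 liver cells; signal loss fitted relative to DMSO negative control.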
# [16] = TOX21_p53_BLA_p2_viability: Viability Assessment in the Tox21 HCT-116 p53 Agonism Beta-lactamase Assay, Phase 2 (AID 2283591);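 also: compound exposure lasted 16 h at 37 °C; actives lower the ATP signal meaning cytotoxicity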
# In short: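 Cytotoxicity readout: CellTiter-Glo ATP luminescence, 30 min at room temperature, after the beta-lactamase read. Cells were HCT116 exposed 16 h at 37C to compounds pin-transferred at 217-fold dilution from DMSO stocks.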
# [17] = TOX21_p53_BLA_p4_viability: Viability Assessment in the Tox21 HCT-116 p53 Agonism Beta-lactamase Assay, Phase 4 (AID 2283597);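 also: hits lower the luminescence signal meaning cytotoxicity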
# In short: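 Following a 16 h exposure at 37C, the treated HCT116 wells were first read for the FRET ratio. They were then lysed with CellTiter-Glo, and ATP luminescence was recorded after 30 min at room temperature.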
# [18] = TOX21_p53_BLA_p5_viability: Viability Assessment in the Tox21 HCT-116 p53 Agonism Beta-lactamase Assay, Phase 5 (AID 2283600)
# In short: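 After the 460/530 nm beta-lactamase measurement, the wells received an ATP-detection luciferase reagent; signal was read 30 min later at RT. Compound treatment lasted 16 h on cells pre-incubated 5 h post-seeding.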
# [19] = TOX21_p53_BLA_p3_viability: Viability Assessment in the Tox21 HCT-116 p53 Agonism Beta-lactamase Assay, Phase 3 (AID 2283593);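 also: cells exposed to compound for 16 h before reading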
# In short: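 Cellular ATP was quantified by CellTiter-Glo luminescence, read after 30 min at room temperature. Beforehand, HCT116 cells (4000/well) received compound 5 h post-seeding, 217-fold diluted from DMSO, then incubated 16 h at 37C.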
# Cellular tumor antigen p53 (Homo sapiens), sequence (P04637 whole entry, looked up): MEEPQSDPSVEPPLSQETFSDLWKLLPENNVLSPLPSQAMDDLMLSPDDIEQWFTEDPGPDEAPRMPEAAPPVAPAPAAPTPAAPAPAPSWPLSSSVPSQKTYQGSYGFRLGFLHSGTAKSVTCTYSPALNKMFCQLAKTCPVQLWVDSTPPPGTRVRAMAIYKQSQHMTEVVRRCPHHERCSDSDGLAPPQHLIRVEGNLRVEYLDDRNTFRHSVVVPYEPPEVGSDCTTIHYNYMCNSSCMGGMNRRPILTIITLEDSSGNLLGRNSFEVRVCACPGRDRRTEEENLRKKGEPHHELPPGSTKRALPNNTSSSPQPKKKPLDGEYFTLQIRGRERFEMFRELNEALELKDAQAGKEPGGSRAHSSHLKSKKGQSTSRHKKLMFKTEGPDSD
smiles,measurement,setting,value
NCCO,outcome,[1],inactive
same,outcome,[2],inactive
same,outcome,[3],inactive
same,outcome,[4],inactive
same,outcome,[5],inactive
same,outcome,[6],inactive
same,outcome,[7],inactive
same,outcome,[8],inactive
same,outcome,[9],inactive
same,outcome,[10],inactive
same,outcome,[11],inactive
same,outcome,[12],inactive
same,outcome,[13],inactive
same,outcome,[14],inactive
Cc1ccc(Cl)cc1,outcome,[1],inactive
same,outcome,[2],inactive
same,outcome,[3],inactive
same,outcome,[4],inactive
same,outcome,[6],inactive
same,outcome,[7],inactive
same,outcome,[8],inactive
same,outcome,[9],inactive
same,outcome,[10],inactive
same,outcome,[15],inactive
same,outcome,[16],inactive
same,outcome,[11],inactive
same,outcome,[12],inactive
same,outcome,[17],inactive
same,outcome,[13],inactive
same,outcome,[18],inactive
same,outcome,[14],inactive
CCCCCCCC=O,outcome,[1],inactive
same,outcome,[2],inactive
same,outcome,[3],inactive
same,outcome,[4],inactive
same,outcome,[5],inactive
same,outcome,[7],inactive
same,outcome,[8],inactive
same,outcome,[9],inactive
same,outcome,[10],inactive
same,outcome,[15],inactive
same,outcome,[16],inactive
same,outcome,[11],inactive
same,outcome,[19],inactive
same,outcome,[12],inactive
same,outcome,[17],inactive
same,outcome,[18],inactive
same,outcome,[14],inactive
CCOC(=O)C(C)(C)Oc1ccc(Cl)cc1,outcome,[1],inactive
same,outcome,[2],inactive
same,outcome,[3],inactive
same,outcome,[4],inactive
same,outcome,[5],inactive
same,AC50,[7],15.8 µM (active)
same,outcome,[8],inactive
same,outcome,[9],inactive
same,outcome,[10],inactive
same,outcome,[16],inactive
same,outcome,[11],inactive
same,outcome,[19],inactive
same,outcome,[12],inactive
same,outcome,[17],inactive
same,outcome,[13],inactive
same,outcome,[18],inactive
same,outcome,[14],inactive
O=C(N[C@@H](Cc1ccccc1)[C@@H](O)C(=O)N1C[C@@H](O)[C@@H](O)C1)c1cc2cc(Cl)ccc2[nH]1,outcome,[1],inactive
same,outcome,[2],inactive
same,outcome,[4],inactive
same,AC50,[5],88.6 µM (active)
same,outcome,[7],inactive
same,outcome,[8],inactive
same,AC50,[9],50 µM (active)
same,outcome,[10],inactive
same,outcome,[16],inactive
same,outcome,[11],inactive
same,outcome,[19],inactive
same,outcome,[12],inactive
same,AC50,[17],71 µM (active)
same,outcome,[13],inactive
same,outcome,[18],inactive
same,outcome,[14],inactive
Cc1cc(=O)[nH]c(=S)[nH]1,outcome,[1],inactive
same,outcome,[2],inactive
same,outcome,[3],inactive
same,outcome,[4],inactive
same,outcome,[5],inactive
same,outcome,[7],inactive
same,outcome,[8],inactive
same,outcome,[9],inactive
same,outcome,[10],inactive
same,outcome,[16],inactive
same,outcome,[11],inactive
same,outcome,[19],inactive
same,outcome,[12],inactive
same,outcome,[17],inactive
same,outcome,[13],inactive
same,outcome,[18],inactive
same,outcome,[14],inactive
COc1ccc(S(=O)(=O)N2C(=O)[C@@](c3ccccc3OC)(N3C[C@H](O)C[C@H]3C(=O)N(C)C)c3cc(Cl)ccc32)c(OC)c1,AC50,[1],50.7 µM (active)
same,AC50,[2],78.7 µM (active)
same,AC50,[3],19.1 µM (active)
same,outcome,[4],inactive
same,AC50,[5],19.5 µM (active)
same,AC50,[6],22.7 µM (active)
same,AC50,[7],34.8 µM (active)
same,AC50,[8],79 µM (active)
same,outcome,[9],inactive
same,AC50,[10],79.5 µM (active)
same,AC50,[16],86.3 µM (active)
same,AC50,[11],74.9 µM (active)
same,outcome,[12],inactive
same,AC50,[17],67.7 µM (active)
same,AC50,[13],75 µM (active)
same,AC50,[18],77.4 µM (active)
same,AC50,[14],86.6 µM (active)
NS(=O)(=O)c1cc2c(cc1Cl)NCNS2(=O)=O,outcome,[1],inactive
same,outcome,[2],inactive
same,outcome,[3],inactive
same,outcome,[4],inactive
same,outcome,[5],inactive
same,outcome,[7],inactive
same,outcome,[8],inactive
same,outcome,[9],inactive
same,outcome,[10],inactive
same,outcome,[16],inactive
same,outcome,[11],inactive
same,outcome,[19],inactive
same,outcome,[12],inactive
same,outcome,[17],inactive
same,outcome,[13],inactive
same,outcome,[18],inactive
same,outcome,[14],inactive
COc1cccc2c1C(=O)c1c(O)c3c(c(O)c1C2=O)C[C@@](O)(C(=O)CO)C[C@@H]3O[C@H]1C[C@H](N)[C@H](O)[C@H](C)O1,outcome,[15],inactive
same,outcome,[16],inactive
same,AC50,[11],98.2 nM (active) and 390 nM (active)
same,outcome,[19],inactive
same,AC50,[12],0.401 µM (active)
same,AC50,[13],238 nM (active) and 422 nM (active)
same,AC50,[14],211 nM (active) and 437 nM (active)
